92 compounds from PubChem BioAssay AID1851 (National Center for Advancing Translational Sciences (NCATS), 2009) can be followed below.

Among all 16,000 compounds or so, about 5,100 (32%) were called active. About 25% were inconclusive and are not listed. The list shows a part of the results. Values without a mark were called inactive. Calls follow the shape of the dose curve; as a rule, active = well fitted curve in the direction sought with a large enough effect; inconclusive = small, poorly fitted or top-dose-only effect, or effect the other way; inactive = no such curve, though single readings can be large or run the other way.

As a reminder, the AC50 is the concentration giving half of the maximal activity seen.
% is scaled to controls: 0 for no effect and ±100 for the full control effect.

The target in this test is Cytochrome P450 3A4 (Homo sapiens) (UniProt P08684). Description: Cytochrome panel assay with activity outcomes. The conditions noted are these: recombinant CYP, pro-luciferin dealkylation, luminescence, p450-cyp3a4; series mostly up to 57.1 µM.
Chain of Cytochrome P450 3A4 (Homo sapiens) (P08684 whole entry, looked up): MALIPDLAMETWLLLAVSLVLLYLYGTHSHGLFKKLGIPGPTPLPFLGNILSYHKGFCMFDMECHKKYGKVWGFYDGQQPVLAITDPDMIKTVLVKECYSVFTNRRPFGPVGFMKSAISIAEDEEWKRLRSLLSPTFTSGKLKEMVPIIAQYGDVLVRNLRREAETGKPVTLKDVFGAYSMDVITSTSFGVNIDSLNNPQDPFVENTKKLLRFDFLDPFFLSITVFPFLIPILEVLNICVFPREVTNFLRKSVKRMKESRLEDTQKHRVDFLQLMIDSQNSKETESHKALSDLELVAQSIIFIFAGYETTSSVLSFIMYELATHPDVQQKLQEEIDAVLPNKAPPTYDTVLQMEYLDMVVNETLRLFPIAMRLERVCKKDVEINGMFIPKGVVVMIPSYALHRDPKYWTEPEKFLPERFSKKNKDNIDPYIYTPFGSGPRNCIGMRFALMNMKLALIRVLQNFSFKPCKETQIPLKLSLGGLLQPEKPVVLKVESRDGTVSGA
Regarding `CNC(=O)c1sc(SC)cc1-c1ccc(Cl)cc1`, the AC50 result was “inactive”.
On the same count and under the same terms, to `COc1ccc(NC(=O)N2CC[C@@]3(CCCN(C(=O)c4cc(C(F)(F)F)cc(C(F)(F)F)c4)C3)C2)cc1` belongs 20 µM (active); to `O=C(O)CSc1cc(C(F)(F)F)nc(-c2ccccn2)n1`, “inactive”.
The same measure, in the same setting: to `COc1ccc(N2CCN(Cc3nc4c(c(=O)[nH]c(=O)n4C)n3CCCc3ccccc3)CC2)cc1` belongs 2.24 µM (active); to `Cc1cc2nc(C3CCCN(C(=O)NCc4ccccc4)C3)[nH]c2cc1C` (configuration not stated), 10 µM (active); to `COc1ccc([N+](=O)[O-])cc1COc1ccc2c(-c3ccccc3)cc(=O)oc2c1`, “inactive”.
Same read-out and setting: the value for `CN(C)c1cc2c(Nc3ccc4c(cnn4Cc4ccccc4)c3)ncnc2cn1` was 5.01 µM (active); that for `Cc1cccc(N2CC(O)=C(c3nc4ccccc4n3C)C2=N)c1` was “inactive”; that for `N#C/C(=C\c1cn[nH]c1-c1ccccc1)C(=O)NC1CCCCCC1` was 7.08 µM (active).
Take `Cc1nc2nc(C)c(CCC(=O)NCCCN3CCN(c4cccc(Cl)c4)CC3)c(C)n2n1`: the AC50 result is “inactive”.
Consider `O=[N+]([O-])c1ccc(-c2cnc(SCc3ccccc3Cl)[nH]2)cc1`, for which the AC50 was 14.1 µM (active).
The same measure, in the same setting: to `CC(=O)NC1(c2cccc(F)c2)CCN(CC(=O)NC(C)C)CC1` belongs “inactive”; to `CC(=O)NC1(c2cccc(F)c2)CCN(CC(=O)NC2CCCCC2)CC1`, “inactive”; to `CCOC(=O)c1ccc(-c2ccc(/C=C(\C#N)C(=O)NCC3CCCO3)o2)cc1` (configuration not stated), 20 µM (active).
On the same count and under the same terms, to `c1ccc2c(NC3CCNCC3)nc(-c3ccoc3)nc2c1` belongs “inactive”; to `CCC(=O)Nc1cccc(-c2nnc(-c3cccc(NC(=O)CC)c3)o2)c1`, 14.1 µM (active).
On the same count and under the same terms, the value for `O=C(CSCc1cccc(Cl)c1)N/N=C/c1ccc(OCC(=O)N2CCCCC2)cc1` was 14.1 µM (active); that for `Oc1cc2c(cc1O)[C@H](c1ccccc1)CNCC2` was “inactive”; that for `CCCCn1nnnc1SCC(=O)N1CCCC1` was “inactive”.
`COc1ccc(NC(=S)N2CCN(C/C=C/c3ccccc3)CC2)cc1OC`: the AC50 was 17.8 µM (active).
Turning to `COc1cccc(C(=O)/C=C/c2ccc(SC)cc2)c1`, the AC50 was 3.98 µM (active).
The same measure, in the same setting: the value for `CCC(C)n1c(NC(=O)c2ccccc2)c(C#N)c2nc3ccccc3nc21` (configuration not stated) was “inactive”.
Same read-out and setting: the value for `CC(C)c1ccccc1-n1c(SCC(=O)N2CCN(c3ccccc3)CC2)nnc1-c1cccnc1` was 0.501 µM (active); that for `Cn1cccc1C(=O)N1CCC[C@@]2(CCN(C(c3ccccc3)c3ccccc3)C2)C1` was 12.6 µM (active).
Take `CCN(CC)C(=O)C(=O)N/N=C/c1cccc(Br)c1`: the AC50 result is “inactive”.
Same read-out and setting: the value for `C=C(CC1([C@@H](NP(=O)(c2ccccc2)c2ccccc2)[C@H]2C[C@@H]2CCN(C(=O)OCC)S(=O)(=O)c2ccc(C)cc2)CC1)c1ccccc1` was 1.58 µM (active); that for `O=C(COC(=O)c1ccccc1Nc1cccc(C(F)(F)F)c1)NCc1ccco1` was 22.4 µM (active).
Same read-out and setting: to `COc1ccccc1-c1cncnc1-n1ccnc1` belongs 0.251 µM (active); to `COc1cccc(N2CCN(C(=O)Nc3ccc4c(c3)NC(=O)CO4)CC2)c1`, “inactive”.
On the same count and under the same terms, the value for `Cc1ccccc1-c1ccc2ncnc(NCc3cccs3)c2c1` was 3.98 µM (active); that for `COc1ccc(/C=N/n2c(C)nnc2C)c(OC)c1` was “inactive”.
Turning to `COc1cccc2c1C(=N)c1c(O)c3c(c(O)c1C2=O)C[C@](O)(C(C)=O)C[C@@H]3O[C@H]1C[C@H](N)[C@@H](O)[C@H](C)O1`, the activity, negative = inhibition is -16% [at 11.4 µM].
Take `Cn1c(=O)cc(OCCCC(=O)Nc2cccnc2)c2ccccc21`: the AC50 was 6.31 µM (active).
`Cc1nn(C)cc1C(=O)NNC(=S)Nc1ccccc1`: the activity, negative = inhibition was 3.36% [at 2.29 µM].
With `O=C(c1ccco1)N1CCC2(CCCN(Cc3ccncc3)C2)CC1`, the AC50 was 5.01 µM (active).
Regarding `CCN(CC)C[C@@H](O)CN1CCCCc2nc(C)c(C)cc21`, the activity, negative = inhibition was -14.9% [at 11.4 µM].
For `CCOC(=O)N1CCN(C(=O)CSCc2ccc(Cl)cc2)CC1`, the AC50 is 4.47 µM (active).
For the compound `CC(C)=NO[C@@H](C)c1cn([C@@H]2COC[C@@H]2O)nn1`, the activity, negative = inhibition is -6.38% [at 11.4 µM].
For `Clc1ccccc1-c1nc(Nc2ccncc2)c2ccccc2n1`, the concentration at half-maximal activity (AC50) is 3.98 µM (active).
Turning to `CC(C)CCOc1ccc(NC(=O)C2OC3OC(C)(C)OC3C3OC(C)(C)OC23)cc1` (configuration not stated), the activity, negative = inhibition is -3.7% [at 2.29 µM].
Same read-out and setting: to `CC(C)n1nnnc1-c1cc(Cl)cc(Cl)c1` belongs 11.3% [at 2.29 µM].
With `Cc1ccc(-c2csc(C(C#N)=C3CCCC3)n2)cc1`, the AC50 is 20 µM (active).
For the compound `CN(C)[C@H]1C(=O)C(C(=O)NCN2CCCC2)=C(O)[C@]2(O)C(=O)C3=C(O)c4c(O)cccc4[C@](C)(O)[C@H]3C[C@H]12`, the activity, negative = inhibition is -6.5% [at 11.4 µM].
For `Cc1cc(C)nc(SCC(=O)Nc2ccccc2[N+](=O)[O-])n1`, the AC50 result was “inactive”.
Same read-out and setting: the value for `COc1ccc(CNn2c(C)nc3ccccc3c2=O)cc1` was 3.98 µM (active).
As for `C[C@@H](N=C(N)N)C(=O)O`, the activity, negative = inhibition was -8.02% [at 11.4 µM].
For `Cc1cccc(OCCCCCn2ccnc2)c1`, the AC50 is 0.562 µM (active).
Regarding `O=C(Nc1cccc(F)c1)N1CCCC2(CCN(S(=O)(=O)c3ccccc3)CC2)C1`, the AC50 was 12.6 µM (active).
The same measure, in the same setting: the value for `CCOc1ccc(NC(=S)NC(=O)/C=C/c2ccc(C)cc2)c([N+](=O)[O-])c1` was “inactive”; that for `CCn1cc(-c2nnnn2-c2ccc(Cl)cc2)c(=O)c2ccccc21` was 12.6 µM (active).
In the case of `COC(=O)Cn1c(C(=O)N2CCCC2)cc2c1C[C@H]1CN(C(=O)c3ccccc3)[C@@](Cc3ccc(F)cc3)(C(=O)OC)[C@@H]21`, the AC50 was 3.16 µM (active).
Take `O=C(O)CC[C@@H](C(=O)O)N1C(=O)[C@@H]2[C@@H]3CC[C@H](C3)[C@@H]2C1=O`: the activity, negative = inhibition was -4.14% [at 11.4 µM].
Same read-out and setting: the value for `NC(N)=NNC(=O)C(=O)O` was -1.33% [at 11.4 µM].
Turning to `COc1ccc(Oc2nc3ccccc3nc2C(F)(F)F)cc1`, the activity, negative = inhibition was 2.66% [at 2.29 µM].
Still for that read-out and setting: to `C=C(C)CN(CC#N)CC(=C)C` belongs -17.3% [at 11.4 µM].
On the same count and under the same terms, to `O=C(O)CCC(=O)c1ccc2ccc3cccc4ccc1c2c34` belongs -10.9% [at 11.4 µM].
Take `COC(=O)N1CCC2(CC1)CN(C(=O)Nc1ccc(OC)cc1)C2`: the AC50 entry was “inactive”.
On the same count and under the same terms, the value for `Cn1ncc2c(NCCc3ccccc3)nc(Cl)nc21` was 2 µM (active); that for `COc1ccc(C2=NOC(C(=O)Nc3ccc(C(C)=O)cc3)C2)cc1OC` (configuration not stated) was 8.91 µM (active).
On the same count and under the same terms, to `N#CCCn1c(=O)cnc2cnc(N3CCOCC3)nc21` belongs “inactive”; to `CN(C)C(=O)c1ccc(-c2ccc3ncnc(NC4CCNCC4)c3c2)cc1`, “inactive”; to `Cc1noc(C)c1-c1nc(Nc2ccncc2)c2ccccc2n1`, 0.316 µM (active).
Regarding `Cc1cnc(NC(=O)CSc2ccc(Cl)cc2)s1`, the AC50 is 15.8 µM (active).
For the compound `COc1ccccc1N1CCN(CCCCNC(=O)c2ccc3ccccc3c2)CC1`, the AC50 entry was “inactive”.
Same read-out and setting: the value for `COc1ccc(C(=O)N2CCC3(CC2)CN(C(=O)NC(C)C)C3)cc1` was “inactive”; that for `Fc1ccc(NC(=S)NCCc2ccccc2)c(F)c1F` was “inactive”.
On the same count and under the same terms, to `CCCCc1cc(=O)oc2cc(OCC(=O)N(CC)CC)ccc12` belongs “inactive”.
Still for that read-out and setting: the value for `COc1cccc([C@H]2Oc3ccc(OC)cc3/C(=N\O[C@@H]3O[C@H](COC(C)=O)[C@H](OC(C)=O)[C@H](OC(C)=O)[C@H]3OC(C)=O)[C@@H]2O)c1` was 3.16 µM (active).
Consider `COc1cccc(-c2nc(NCCN3CCOCC3)c3ccccc3n2)c1`, for which the AC50 is 12.6 µM (active).
On the same count and under the same terms, to `CC(C)(C)c1ccccc1OCCN1CCCC1` belongs “inactive”; to `Cc1nonc1NC(=O)N1CCCC1`, “inactive”; to `COc1ccccc1C(c1nnnn1C(C)(C)C)N1CCCc2ccccc21` (configuration not stated), 10 µM (active).
Same read-out and setting: to `C[N+]1(CCOc2ccc([N+](=O)[O-])cc2)CCOCC1` belongs “inactive”.
On the same count and under the same terms, the value for `CN(C)CC[C@H](c1ccc(Br)cc1)c1ccccn1` was “inactive”; that for `CC(C)OC(=O)c1cc2c(OC[C@@H](O)CNC(C)(C)C)cccc2[nH]1` was “inactive”; that for `COC(=O)[C@@]1(Cc2ccc(F)cc2)[C@@H]2C(=CC(=O)[C@H]2CC(=O)C(=O)N(C)C)CN1C(=O)c1ccccc1` was 10 µM (active).
Take `Cc1nc(S(=O)(=O)N(C)c2ccccc2)c(C#N)c(C)c1Cl`: the AC50 entry was “inactive”.
With `COc1ccc2[nH]cc(CCNc3nc(-c4cccnc4)nc4ccccc34)c2c1`, the AC50 is 1.58 µM (active).
As to `COc1ccc(CN(CCN(C)C)c2ccccn2)cc1`, the activity, negative = inhibition is -5.75% [at 25.6 µM].
Consider `COc1ccc(C(C(=O)NC2CCCCC2)N(C(=O)Cc2c[nH]c3ccccc23)c2ccc(NC(C)=O)cc2)cc1OC` (configuration not stated), for which the AC50 is 3.16 µM (active).
Still for that read-out and setting: to `Cc1ccc(C)c(NC(=O)C2C3CCCC2C3c2ccccc2)c1` (configuration not stated) belongs “inactive”; to `CN[C@@H]1[C@H](O[C@@H]2O[C@H](CO)[C@@H](N)[C@H](O)[C@@H]2O)O[C@H]2C[C@@H](N)[C@@H](O[C@H]3[C@@H](O)[C@H](O)[C@H](N)C[C@@H]3N)O[C@H]2[C@H]1O`, “inactive”.
On the same count and under the same terms, to `O=C(CCn1nc(-c2ccc(Cl)cc2)ccc1=O)NCc1ccccn1` belongs 10 µM (active); to `Cc1ccc(OCC(=O)Nn2cnc3ccccc32)cc1`, 7.94 µM (active).
On the same count and under the same terms, to `Oc1ccc(C2Nc3cccc4cccc(c34)N2)c(O)c1` belongs 15.8 µM (active).
Consider `Cc1[nH]nc2nc(SCC(=O)NCC3CCCO3)n(-c3ccc(Br)cc3)c(=N)c12` (configuration not stated), for which the AC50 was 11.2 µM (active).
The same measure, in the same setting: to `COC(=O)[C@@]1(Cc2ccc(F)cc2)[C@@H]2[C@@H](CC(=O)[C@H]2CC(=O)C(=O)N(C)C)CN1C(=O)c1ccccc1` belongs 6.31 µM (active).
Regarding `Cc1nc2ccccn2c1/C(O)=C1\C(=O)C(=O)N(CCN2CCOCC2)C1c1cccnc1` (configuration not stated), the AC50 entry was “inactive”.
On the same count and under the same terms, the value for `CC(=O)NC1C(OCCOc2ccc(Cl)cc2Cl)OC(COC(C)=O)C(OC(C)=O)C1OC(C)=O` (configuration not stated) was 14.1 µM (active); that for `Cc1nc(C(=O)Nc2ccc(Cl)cc2Cl)nn1-c1cc(OC(C)C)c(Cl)cc1Cl` was “inactive”; that for `Cc1c(O)c(=O)n(-c2ccccc2)n1C` was “inactive”.
Same read-out and setting: the value for `CS(=O)(=O)c1ccc(Cn2c3c(c4cc(F)cc(F)c42)CCC[C@H]3CC(=O)O)cc1` was 39.8 µM (active).
